Measured values from the supplement of paper PMC13380429.

Test system: Vero E6 infected with SARS-CoV-2
Assay: inhibition of SARS-CoV-2 cytopathic effect; higher = more antiviral protection, active = above 15
Conditions: 48 h

Measured: inhibition of SARS-CoV-2 cytopathic effect

CCOc1ccc(S(=O)(=O)O)c2cccnc12 [actinoquinol]
inactive: 1 nM 0.25% | 8.33 nM 0.94% | 100 nM 0.78% | 833.33 nM 1.14% | 10000 nM -3.36%

Nc1nccc(Oc2ccc(NC(=O)c3c[nH]cc(-c4ccc(F)cc4)c3=O)cc2F)c1Cl [metatinib]
inactive: 1 nM 0.06% | 8.33 nM 0.76% | 100 nM 0.97% | 833.33 nM 4.29% | 10000 nM -2.56%

CN1CCN(CCCN2c3ccccc3Sc3ccc(Cl)cc32)CC1 [prochlorperazine]
inactive: 1 nM -0.92% | 8.33 nM 0.64% | 100 nM 0.48% | 833.33 nM -0.06% | 10000 nM 14.6%

Cc1cc(CCC[C@H](CC(=O)NO)C(=O)N[C@H](C(=O)N[C@H](C)c2ccccc2)C(C)(C)C)ccc1-c1ccccc1
inactive: 1 nM -1.73% | 8.33 nM -2.08% | 100 nM -3.51% | 833.33 nM -2.76% | 10000 nM -13%

OB1OCc2cc(F)ccc21 [tavaborole]
inactive: 1 nM -0.98% | 8.33 nM 1.46% | 100 nM -1.21% | 833.33 nM 2.11% | 10000 nM -2.53%

N#Cc1ccc(NCCNCC(=O)N2CCC[C@H]2C#N)nc1
inactive: 1 nM 0.59% | 8.33 nM 2.4% | 100 nM -0.06% | 833.33 nM 3.35% | 10000 nM 2.5%

CCOC(=O)Nc1cc2c(c(N)n1)N=C(c1ccccc1)[C@H](C)N2 [mivobulin]
inactive: 1 nM 3.19% | 8.33 nM 0.16% | 100 nM 1.34% | 833.33 nM 1.06% | 10000 nM -0.59%
